Screens: PubChem BioAssay, National Center for Advancing Translational Sciences (NCATS)
Compounds with a hit are over-represented: about 0.99% of the library has one in this group of screens.
L3MBTL1 block: inhibitors of human L3MBTL1. AlphaScreen L3MBTL1–H3K9me1 peptide binding. Potency, µM (titrated, usually from 57.1 µM), for inactives: top-dose activity, negative = inhibition, hits mostly inhibitors. 230,000 tested, 0.66% active; further: nearly all actives have a fitted effect of over 60% in size
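AlphaScreen proximity signal between nickel-chelate acceptor and streptavidin donor beads (final 10 ug/mL) reports binding of 50 nM L3MBTL1 to 75 nM biotin-H3 K9me1 peptide; complex incubated with compounds 30 min at room temperature; cefsulodin titration as control.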
BLM inh: blocks DNA unwinding by human BLM helicase | P54132 | recombinant BLM DNA unwinding, fluorescence dequenching | Potency, µM (series often up to 56.1 µM), for inactives: at the highest dose activity change, negative = inhibition, hits mostly inhibitors | 350,000 tested, 0.2% active | AID 2528;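 further: plate controls were vehicle for no effect and no enzyme for full effect; nearly all actives have a fitted effect of over 35% in size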
RECQ1 inh: RECQ1 (human) helicase inhibition. 240,000 tested, 0.54% active. Potency, µM (top dose mostly 57.3 µM), for the others: at the top dose activity, negative = inhibition, usual class: inhibitors. RECQ1 DNA unwinding, red fluorescence kinetic read;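 further: plate controls were vehicle for no effect and no enzyme for full effect; nearly all actives have a fitted effect of over 30% in size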
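50 nM RECQ1T1 preincubated 15 min with compound in Tris pH 8.0 buffer with MgCl2, DTT, Tween-20 and 2.5 ug/ml poly(dI-dC); started with 200 nM TAMRA/BHQ-2 forked duplex and 2 mM ATP. Unwinding read as fluorescence (525/598 nm), two reads 2 h apart.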
WRN helicase inh: blocks human WRN helicase; Q14191; WRN helicase unwinding, fluorescent forked duplex, kinetic; Potency, µM (highest dose often 114 µM), for inactives: at the highest dose activity change, negative = inhibition, usual class: inhibitors; 360,000 tested, 0.46% active; AID 651768; further: nearly all actives have a fitted effect of over 55% in size
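Fluorescence dequenching readout, ex 525 nm/em 598 nm, kinetic mode: forked duplex DNA (100 nM final) with adjacent fluorophore and quencher unwound by WRN (20 nM final) with 2 mM ATP. Compound preincubation 15 min, room temperature.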
FEN1 inhibitor: blocks human flap endonuclease 1. P39748. Recombinant FEN1 flap cleavage, fluorescence, 15 min. Potency, µM (top dose mostly 114 µM), without a hit: at the highest dose activity change, negative = inhibition, most hits filed as inhibitors. 390,000 tested, 0.35% active. AID 588795; further: nearly all actives have a fitted effect of over 65% in size
Target sequence (P39748 whole entry, looked up): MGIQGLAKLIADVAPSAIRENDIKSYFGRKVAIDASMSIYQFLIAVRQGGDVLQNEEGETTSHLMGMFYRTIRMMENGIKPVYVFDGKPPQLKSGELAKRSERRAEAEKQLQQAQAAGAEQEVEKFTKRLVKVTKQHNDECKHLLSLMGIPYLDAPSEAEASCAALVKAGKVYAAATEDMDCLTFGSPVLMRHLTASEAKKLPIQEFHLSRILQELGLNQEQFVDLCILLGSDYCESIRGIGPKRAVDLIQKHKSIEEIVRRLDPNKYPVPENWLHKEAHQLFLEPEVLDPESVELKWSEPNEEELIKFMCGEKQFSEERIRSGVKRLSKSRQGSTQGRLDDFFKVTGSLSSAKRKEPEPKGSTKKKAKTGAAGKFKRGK
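Potency values derive from four-parameter Hill fits of normalized qHTS data. The reaction used 10 nM FEN1 preincubated 15 min at room temperature with compound, then 50 nM DNA substrate, read at 0 and 15 min.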
An asterisk follows results filed as active; ! = not active in a repeat; [ ] = dose if it differs, or a comment. The call rests on the fitted dose curve; in most records, active means well fitted curve in the direction sought with a large enough effect; inconclusive means small, poorly fitted or top-dose-only effect, or another doubt; inactive means no such curve, though single readings can be large; an effect the other way counts as inactive or inconclusive. Unless noted, on the % scale 0 is the no-effect control and ±100 the full control effect; potency means the concentration at half of the fitted maximal effect.

What do the screens show for `O=C(CN1CC(=O)Oc2ccccc21)OCC(=O)c1ccc(F)cc1`?
L3MBTL1 block: 18µM*; BLM inh: 6%; RECQ1 inh: 2%; WRN helicase inh: -33%; FEN1 inhibitor: 4%

What do the screens show for `COc1cccc(/C=N/Nc2nc(Nc3ccc([N+](=O)[O-])cc3)nc(N3CCCC3)n2)c1O`?
BLM inh: 28µM*; RECQ1 inh: inconclusive; WRN helicase inh: 50µM*; FEN1 inhibitor: -25%

Results for COCCN(Cc1cccs1)S(=O)(=O)c1cc(-c2cc(C)no2)ccc1C ?
BLM inh: -11%; FEN1 inhibitor: -1%

Results for CCNc1ccc(Br)cc(C(=O)/C=C/c2ccc(Cl)cc2Cl)c1=O ?
L3MBTL1 block: 18µM*; BLM inh: -23%; RECQ1 inh: -12%; WRN helicase inh: inconclusive; FEN1 inhibitor: inconclusive

Results for OC[C@@H]1[C@@H](c2ccccc2)C(c2cccc(Cl)c2)=NN1c1ccccc1 ?
L3MBTL1 block: 90%; BLM inh: -11%[75.6 µM]; RECQ1 inh: 32µM*; WRN helicase inh: -8%; FEN1 inhibitor: -18%

What do the screens show for `CN(C(=O)c1ccno1)c1nnc(-c2ccccn2)s1`?
L3MBTL1 block: -1%; BLM inh: -1%; RECQ1 inh: -7%; WRN helicase inh: -10%; FEN1 inhibitor: -1%

How did Cc1nc2c(C)cccc2c(SC(=N)N)c1CC=C(Cl)Cl do in these assays?
L3MBTL1 block: -6%; BLM inh: -1%; RECQ1 inh: -11%; WRN helicase inh: -4%; FEN1 inhibitor: 9%

Results for CCOc1cc(/C=C2\C(=N)N3N=C(S(C)(=O)=O)SC3=NC2=O)ccc1OCCOc1cccc(OC)c1 ?
BLM inh: -16%; WRN helicase inh: 56µM*; FEN1 inhibitor: -25%

What do the screens show for `Cc1c(Cl)c(C(F)(F)F)nn1CC(=O)NCc1ccccc1`?
L3MBTL1 block: 12%; BLM inh: -1%; RECQ1 inh: -2%; WRN helicase inh: -20%; FEN1 inhibitor: 21%

Results for Clc1ccc(N=c2ssnc2Cl)nc1 ?
L3MBTL1 block: inconclusive; BLM inh: -5%; RECQ1 inh: -7%; WRN helicase inh: 51%; FEN1 inhibitor: inconclusive

How did CC(C)N1CCC(N2CCN(C3CCCC3)CC2CCO)CC1 (centres undefined) do in these assays?
L3MBTL1 block: -2%; BLM inh: 3%; RECQ1 inh: inactive; WRN helicase inh: 9%[57.1 µM]; FEN1 inhibitor: -4%

What do the screens show for `COc1ccc(C)cc1NC(=O)C(=O)N1CCCC1`?
L3MBTL1 block: -1%; BLM inh: -6%; RECQ1 inh: 0%; WRN helicase inh: 5%; FEN1 inhibitor: 0%

How did O=c1c2ccccc2sn1-c1nccs1 do in these assays?
L3MBTL1 block: 0%; BLM inh: -3%; RECQ1 inh: -5%; WRN helicase inh: 25µM*; FEN1 inhibitor: inconclusive

Results for COc1ccc(CCNC(=O)CNC(=O)N2CC(=O)Nc3ccccc32)cc1OC ?
WRN helicase inh: -3%

What do the screens show for `C[c-]1[c-](C)[c-](C)[c-](C)[c-]1C.[Fe].c1cc2nccc(N3CCCC3)[c-]2c1` (centres undefined)?
BLM inh: inconclusive; RECQ1 inh: 6.3µM*!; WRN helicase inh: -19%; FEN1 inhibitor: inconclusive

What do the screens show for `COc1cc2nc(N3CCN(C(=O)C4CCCO4)CC3)nc(N)c2cc1OC` (centres undefined)?
L3MBTL1 block: 5%; BLM inh: -3%; RECQ1 inh: 14%; WRN helicase inh: -4%; FEN1 inhibitor: -20%

How did N#C/C(=C\c1ccc(/C=C(/C#N)c2nn(CCO)c(N)c2C#N)cc1)c1nn(CCO)c(N)c1C#N do in these assays?
L3MBTL1 block: 5%; BLM inh: -20%; RECQ1 inh: 0%; WRN helicase inh: 56µM*; FEN1 inhibitor: inconclusive

Results for COc1ccc(/C=N/Nc2nc(-c3cccnc3)nc3ccccc23)cc1OC ?
L3MBTL1 block: 5%; BLM inh: 3%; RECQ1 inh: 20µM*; WRN helicase inh: -21%; FEN1 inhibitor: inconclusive

What do the screens show for `C/C(=N\Nc1ccc(C(=O)O)cc1)c1ccc2c(c1)Nc1ccccc1S2`?
L3MBTL1 block: 28µM*; BLM inh: -8%; RECQ1 inh: -3%; WRN helicase inh: -35%; FEN1 inhibitor: inconclusive

What do the screens show for `CCN(C(=O)c1cc(OC)c(OC)c(OC)c1)C1CCCCC1`?
WRN helicase inh: -9%

How did c1ncc2snnc2n1 do in these assays?
FEN1 inhibitor: -1%
